Test results published in PubChem BioAssay AID1159580 (chemical genetic matrix, 2015).
Where “and” joins values, the source holds several entries; their conditions need not be identical. Equal values may be shown once. About 2,000 (36%) of roughly 5,500 compounds were called active. About 18% were inconclusive and are not listed. Rule as the data show it: active = normalized growth mostly below about 0.91 (no sharp cut-off); inconclusive = no clear call, values can overlap the other calls; inactive = mostly above about 0.92. Some of the results follow.

Assay: chemical genetic growth profiling, strain panel (AID 1159580);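 also: tested at 20 µM; growth read once vehicle control cultures reached saturation at 30 °C; 1 = growth at the plate median or of vehicle wells; lower values mean less growth of the strain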
Details: growth OD

Measured: normalized growth

Cc1ccc(S(=O)(=O)NC(=O)NN2CCCCCC2)cc1
inactive: S. cerevisiae deletion strains, locus YJR075W, strain HOC1, active compounds read low 1.03 | S. cerevisiae deletion strains, locus YKL009W, strain mrt4, active compounds read low 1.03 | S. cerevisiae deletion strains, locus YKL068W, active compounds read low 0.988 | S. cerevisiae deletion strains, locus YKL085W, strain MDH1 (second series), active compounds read low 0.977 | S. cerevisiae deletion strains, locus YKL085W, strain MDH1, active compounds read low 0.977 | S. cerevisiae deletion strains, locus YKL160W, strain elf1, active compounds read low 0.957 | S. cerevisiae deletion strains, locus YKL190W, strain CNB1, active compounds read low 1 | S. cerevisiae deletion strains, locus YKR001C, strain vps1, active compounds read low 0.981 | S. cerevisiae deletion strains, locus YKR026C, strain gcn3, active compounds read low 0.992 | S. cerevisiae deletion strains, locus YKR091W, strain srl3, active compounds read low 0.983 | S. cerevisiae deletion strains, locus YLL001W, strain dnm1, active compounds read low 0.982 | S. cerevisiae deletion strains, locus YLL026W, active compounds read low 0.995 | S. cerevisiae deletion strains, locus YLL041C, strain sdh2, active compounds read low 0.99 | S. cerevisiae deletion strains, locus YLR027C, strain aat2, active compounds read low 0.99 | S. cerevisiae deletion strains, locus YLR039C, strain RIC1, active compounds read low 0.954 | S. cerevisiae deletion strains, locus YLR058C, strain SHM2, active compounds read low 0.992 | S. cerevisiae deletion strains, locus YLR102C, strain apc9, active compounds read low 0.985 | S. cerevisiae deletion strains, locus YLR113W, strain HOG1, active compounds read low 1.03 | S. cerevisiae deletion strains, locus YLR221C, strain rsa3, active compounds read low 1.02 | S. cerevisiae deletion strains, locus YLR258W, strain gsy2, active compounds read low 0.98 | S. cerevisiae deletion strains, locus YLR262C, strain YPT6 (second series), active compounds read low 0.961 | S. cerevisiae deletion strains, locus YLR262C, strain YPT6, active compounds read low 0.962 | S. cerevisiae deletion strains, locus YLR268W, strain sec22, active compounds read low 0.983 | S. cerevisiae deletion strains, locus YLR320W, strain mms22, active compounds read low 0.996 | S. cerevisiae deletion strains, locus YLR330W, strain CHS5, active compounds read low 0.994 | S. cerevisiae deletion strains, locus YLR342W, strain FKS1 (second series), active compounds read low 0.941 | S. cerevisiae deletion strains, locus YLR342W, strain FKS1, active compounds read low 0.987 | S. cerevisiae deletion strains, locus YLR357W, strain rsc2, active compounds read low 0.928 | S. cerevisiae deletion strains, locus YLR370C, strain arc18, active compounds read low 0.968 | S. cerevisiae deletion strains, locus YLR371W, strain rom2, active compounds read low 0.977 | S. cerevisiae deletion strains, locus YLR384C, strain iki3, active compounds read low 0.992 | S. cerevisiae deletion strains, locus YLR418C, strain cdc73, active compounds read low 0.989 | S. cerevisiae deletion strains, locus YML016C, strain PPZ1, active compounds read low 0.991 | S. cerevisiae deletion strains, locus YML032C, strain rad52, active compounds read low 0.992 | S. cerevisiae deletion strains, locus YML120C, strain ndi1, active compounds read low 1 | S. cerevisiae deletion strains, locus YML124C, strain tub3, active compounds read low 0.988 | S. cerevisiae deletion strains, locus YMR058W, strain fet3, active compounds read low 0.994 | S. cerevisiae deletion strains, locus YMR078C, strain ctf18, active compounds read low 0.968 | S. cerevisiae deletion strains, locus YMR125W, strain sto1, active compounds read low 0.988 | S. cerevisiae deletion strains, locus YMR129W, active compounds read low 0.987 | S. cerevisiae deletion strains, locus YMR205C, strain PFK2, active compounds read low 1.01 | S. cerevisiae deletion strains, locus YMR223W, strain ubp8, active compounds read low 0.97 | S. cerevisiae deletion strains, locus YMR231W, strain pep5, active compounds read low 0.986 | S. cerevisiae deletion strains, locus YMR263W, strain SAP30, active compounds read low 0.998 | S. cerevisiae deletion strains, locus YMR307W, strain GAS1, active compounds read low 0.956 and 1 | S. cerevisiae deletion strains, locus YNL067W, strain RPL9B, active compounds read low 1.02 | S. cerevisiae deletion strains, locus YNL071W, strain lat1, active compounds read low 0.99 | S. cerevisiae deletion strains, locus YNL128W, strain TEP1, active compounds read low 0.988 | S. cerevisiae deletion strains, locus YNL153C, strain GIM3, active compounds read low 1.05 and 1 | S. cerevisiae deletion strains, locus YNL175C, strain NOP13, active compounds read low 0.991 | S. cerevisiae deletion strains, locus YNL183C, strain NPR1, active compounds read low 0.946 | S. cerevisiae deletion strains, locus YNL197C, strain WHI3, active compounds read low 0.974 | S. cerevisiae deletion strains, locus YNL209W, strain ssb2, active compounds read low 0.968 | S. cerevisiae deletion strains, locus YNL224C, strain SQS1, active compounds read low 1 | S. cerevisiae deletion strains, locus YNL233W, strain BNI4, active compounds read low 1.04 | S. cerevisiae deletion strains, locus YNL248C, strain rpa49, active compounds read low 0.961 | S. cerevisiae deletion strains, locus YNL250W, strain rad50, active compounds read low 0.949 | S. cerevisiae deletion strains, locus YNL271C, strain bni1, active compounds read low 0.983 | S. cerevisiae deletion strains, locus YNL298W, strain CLA4, active compounds read low 0.965 | S. cerevisiae deletion strains, locus YNL307C, strain MCK1, active compounds read low 0.983 | S. cerevisiae deletion strains, locus YNL322C, strain KRE1 (second series), active compounds read low 0.965 | S. cerevisiae deletion strains, locus YNL322C, strain KRE1, active compounds read low 1 | S. cerevisiae deletion strains, locus YNR049C, strain mso1, active compounds read low 0.967 | S. cerevisiae deletion strains, locus YNR052C, strain pop2, active compounds read low 0.974 | S. cerevisiae deletion strains, locus YOL006C, strain TOP1, active compounds read low 1.02 | S. cerevisiae deletion strains, locus YOL012C, strain htz1 1.06 | S. cerevisiae deletion strains, locus YOL147C, strain pex11, active compounds read low 0.975 | S. cerevisiae deletion strains, locus YOR001W, strain rrp6, active compounds read low 1.03 | S. cerevisiae deletion strains, locus YOR061W, strain CKA2, active compounds read low 0.994 | S. cerevisiae deletion strains, locus YOR069W, strain VPS5, active compounds read low 0.994 | S. cerevisiae deletion strains, locus YOR070C, strain gyp1, active compounds read low 0.979 | S. cerevisiae deletion strains, locus YOR080W, strain dia2, active compounds read low 0.979 | S. cerevisiae deletion strains, locus YOR083W, strain WHI5 (second series), active compounds read low 0.971 | S. cerevisiae deletion strains, locus YOR083W, strain WHI5, active compounds read low 0.927 | S. cerevisiae deletion strains, locus YOR106W, strain vam3, active compounds read low 0.984 | S. cerevisiae deletion strains, locus YOR136W, strain idh2, active compounds read low 0.984 | S. cerevisiae deletion strains, locus YOR144C, strain elg1, active compounds read low 0.974 | S. cerevisiae deletion strains, locus YOR184W, strain ser1, active compounds read low 1 | S. cerevisiae deletion strains, locus YOR231W, strain MKK1, active compounds read low 1 | S. cerevisiae deletion strains, locus YOR265W, strain rbl2, active compounds read low 1 | S. cerevisiae deletion strains, locus YOR270C, strain vph1, active compounds read low 1.02 | S. cerevisiae deletion strains, locus YOR290C, strain snf2, active compounds read low 0.957 | S. cerevisiae deletion strains, locus YOR316C, strain cot1, active compounds read low 0.992 | S. cerevisiae deletion strains, locus YPL051W, strain arl3, active compounds read low 0.969 | S. cerevisiae deletion strains, locus YPL078C, strain atp4, active compounds read low 0.98 | S. cerevisiae deletion strains, locus YPL106C, strain sse1, active compounds read low 0.957 | S. cerevisiae deletion strains, locus YPL240C, strain hsp82, active compounds read low 0.988 | S. cerevisiae deletion strains, locus YPL241C, strain CIN2, active compounds read low 0.999 | S. cerevisiae deletion strains, locus YPL256C, strain CLN2, active compounds read low 1.01 | S. cerevisiae deletion strains, locus YPR119W, strain clb2, active compounds read low 0.983 | S. cerevisiae deletion strains, locus YPR141C, strain kar3, active compounds read low 0.976 | S. cerevisiae deletion strains, locus YPR163C, strain tif3, active compounds read low 0.982 | S. cerevisiae deletion strains, locus YPR167C, strain met16, active compounds read low 0.991 | S. cerevisiae deletion strains, strain wtn01, active compounds read low 1.01 | S. cerevisiae strains, strain wild type, active compounds read low 1
